From PubChem BioAssay (NCI)
Compounds without any hit were thinned out: in the full panel of roughly 79,000, 15% have a hit. A number with no mark means an inactive call. Activity calls are given as the source filed them. No stated cut-off is given here; in the data, active means growth inhibition above about 70%; inactive means the rest.

Legend:
[1] = NCI Yeast Anticancer Drug Screen. Data for the rad50 strain (AID 155);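 further: 0% = growth of vehicle-only cultures of the same strain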; details: S. cerevisiae rad50 strain growth inhibition; at 50.0 µM; stronger effect = higher value
How it was run: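 A DNA repair-deficient yeast mutant serves as the test organism; compound-induced growth inhibition is calculated against vehicle-treated cells.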

[2] = NCI Yeast Anticancer Drug Screen. Data for the mec2-1 strain (AID 157); details: S. cerevisiae mec2-1 strain, at 50.0 µM, stronger effect = higher value
How it was run: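 Strain: mec2-1 (DNA repair/cell cycle alteration). Compound exposure, then growth measured; inhibition expressed relative to vehicle.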

[3] = NCI Yeast Anticancer Drug Screen. Data for the sgs1 mgt1 strain (AID 161);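 further: 0% = growth of cultures given vehicle only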; details: S. cerevisiae sgs1 mgt1 strain, at 50.0 µM, stronger effect = higher value
How it was run: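 Genetically altered yeast, compound exposure, growth inhibition relative to vehicle.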

[4] = NCI Yeast Anticancer Drug Screen. Data for the cln2 rad14 strain (AID 165);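 further: 0% = growth equal to vehicle treated cultures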; details: S. cerevisiae cln2 rad14 strain, at 50.0 µM, stronger effect = higher value
How it was run: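 Compounds are applied to the cln2 rad14 yeast strain, and growth is then compared with that of vehicle-treated cultures to give inhibition.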

[5] = NCI Yeast Anticancer Drug Screen. Data for the bub3 strain (AID 167); details: S. cerevisiae bub3 mutant strain, at 50.0 µM, stronger effect = higher value
How it was run: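 Inhibition values come from growth of compound-treated mutant yeast normalised to vehicle-treated controls.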

[6] = NCI Yeast Anticancer Drug Screen. Data for the mlh1 rad18 strain (AID 175); details: S. cerevisiae mlh1 rad18 strain growth inhibition; at 50.0 µM; stronger effect = higher value
How it was run: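 Read-out is yeast growth inhibition, calculated against vehicle-only controls. The compound was applied to a strain engineered with DNA damage repair alterations.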

Compound | growth inhibition [1] [%] | growth inhibition [2] [%] | growth inhibition [3] | growth inhibition [4] | growth inhibition [5] | growth inhibition [6]
CN(C)C(=S)/N=c1\ssc(=S)n1C1CCCCC1 | -22.1 | 2.55 | 6.45% | -49.6% | 25.7% | -11.5%
O=C1CC[C@H]2[C@@H]3N1c1ccccc1[C@@]31CCN3C/C(=C/CBr)[C@@H]2C[C@H]31 | 21.4 | -3.05 | 6.25% | 19.4% | -1.8% | 11.1%
C=C1C(=O)OC2(CCCCC)CCCCC12 (stereo unspecified) | 1.95 | 4.1 | -11.2% | -9.9% | 0.5% | -10.5%
Cc1ccc(-c2cc(=O)c3cc(C)c(C)c(C(=O)O)c3o2)cc1[N+](=O)[O-] | -20.7 | -5.1 | -1.05% | 12.2% | 2% | 31.1%
COC1OC(COS(C)(=O)=O)C(OS(C)(=O)=O)C(OC(=O)c2ccccc2)C1OS(C)(=O)=O (stereo unspecified) | -6.25 | 8 | -9.6% | 1.15% | -0.85% | 20.6%
CCOC(=O)C(NC(=O)c1cccc(Cl)c1)(Nc1ccc(S(=O)(=O)Nc2cc(C)on2)cc1)C(F)(F)F (stereo unspecified) | 67.2 | 69.3 | 82.3% (active) | 84.7% (active) | 79.2% (active) | 91% (active)
COc1cc([N+](=O)[O-])ccc1NC(=O)C(Br)C(Br)c1ccccc1 (stereo unspecified) | 11.7 | -5.9 | 10.6% | -1.4% | 12.5% | 15.6%
Cc1ccc(C(=O)Nc2ccc(CP(=O)(O)O)cc2CP(=O)(O)O)cc1N | -25.1 | -14.8 | 19.3% | 6.05% | -14.7% | 1.8%
CC(C)=CCC(C)c1ccncc1 (stereo unspecified) | 1.9 | -9.15 | 9.45% | -9.05% | 15% | 7.4%
Cc1ccc(/C=C2/NC(=S)SC2=O)cc1 | -14.1 | -3.6 | 14.6% | 12% | 1.75% | -30.4%
O=C(O)C1CCCCC1C(=O)Nc1nc2ccccc2[nH]1 (stereo unspecified) | -18.6 | -17.1 | -12.7% | -16.7% | -57.9% | -10.6%
CN(C)c1nc(N(C)C)c2cnn(C)c2n1 | 21.7 | 3.7 | 20.9% | -15.8% | -2.7% | -29.8%
CC(C)=CC1C(COC(=O)c2ccccc2Cl)C1(C)C (stereo unspecified) | 1 | -8.3 | -2.9% | -27.9% | -12.4% | 18.8%
O=C(Nc1cc2[nH]c(=O)c3ccccc3c2cc1[N+](=O)[O-])C(F)(F)F | 40 | -5.85 | 10.8% | 0.9% | -12.4% | 0.25%
c1ccc2c(c1)Oc1ccccc1S2 | -14.2 | -2.9 | -0.15% | 3.85% | 7.35% | -0.3%
O=C1NC2c3ccccc3CCC12 (stereo unspecified) | -1.55 | -5.45 | -1.5% | -71.8% | 8.65% | -4.5%
CC(=O)OC1CCC23COC(CC(C)C2C)C3(Cl)C1 (stereo unspecified) | -0.7 | -4.65 | -3.25% | -8.1% | -11.2% | 5.05%
CCCNC(=O)CCC(=O)NS(=O)(=O)c1ccc(Cl)cc1 | -14.4 | -3.05 | 16.5% | -16.4% | 16.1% | 7.15%
COC(=O)c1cc(C(=CCC[C@H]2CC[C@@]3(C)C(CCC4C3CC[C@@]3(C)C4CC[C@@H]3C(C)CCCC(C)C)C2)c2cc(Cl)c(O)c(C(=O)OC)c2)cc(Cl)c1O (stereo partly specified) | 0 | 4.1 | -10% | 6.6% | 5.15% | -18.4%
O=[N+]([O-])c1nccn1CCC[n+]1cccc2ccccc21 | -38.6 | -17.2 | -14.2% | -14.9% | -19.9% | -13.4%
CCOCC(=O)NC1Cc2cc(OC)c(OC)cc2C1O (stereo unspecified) | -29.8 | -6.2 | 0.1% | -17.1% | 2.15% | 15.6%

Compound | growth inhibition [1] [%] | growth inhibition [2] [%] | growth inhibition [3] | growth inhibition [4] | growth inhibition [5] | growth inhibition [6]
CC(=O)O[C@H]1CC[C@@]2(C)[C@@H](CC[C@@H]3[C@@H]2CC(=O)[C@@]2(C)[C@H]3C[C@@H]3CC(C)=CC(=O)[C@@H]32)C1 | 48.2 | -7.55 | 28.6% | -20.6% | -34.9% | 28%
OCCN(CCO)c1cc(/C=C/c2cccc3ccccc23)nc2ccccc12 | 56.9 | 11.3 | 39.6% | 3.85% | -6.5% | 37.4%
COC(=O)C1=C(c2ccccc2)c2ccc3ccccc3c2C1c1ccccc1 (stereo unspecified) | 40.1 | -8.25 | 22.9% | 12.4% | 6.15% | 25.2%
CSc1nc(NC2OCC(O)C(O)C2O)c(Br)c(=O)n1C (stereo unspecified) | 9.05 | 15.8 | -0.75% | 1.95% | 6.3% | 36%
O=C(O)[C@@H]1CCC(=O)N1C(c1ccc2c(c1)OCO2)c1ccc2c(c1)OCO2 | -52.2 | -18.1 | -31.1% | 4.35% | -15.1% | -24.4%
ClCc1nnc(-c2ccccc2)o1 | 14.8 | -2.9 | -16.2% | -43% | -16.2% | -4.75%
CO[C@@H]1[C@@H](O)c2ccccc2N1C(C)=O | 13.4 | 1.9 | -4% | 8.15% | 3.25% | 20.1%
O=C(CCC1CCCC1)Oc1ccccc1C(=O)O | -1.9 | -9.65 | 7.1% | -42.7% | 9.5% | 3.4%
NNc1ccc(S(=O)(=O)C(F)F)cc1 | 29.9 | -29.2 | 20.6% | 41% | 41.2% | 13.1%
CC1CS(=O)(=O)O1 (stereo unspecified) | -4.45 | -6.75 | -18.6% | 9.5% | 10.3% | 6.8%
Cc1ccc(Cl)cc1NC(=O)Oc1cc(C)c(Cl)c(C)c1 | 1 | 8.2 | -4.1% | 6.85% | 25.7% | 4.35%
CCN(CC)C(=O)C1=C(C)NC(C)=C(C(=O)N(CC)CC)C1 | -36.7 | -55 | -18.6% | -22.1% | -8.35% | -68.5%
CC(=O)OC1C/C(C)=C/CCC(C)/C=C/C2(C)CCC(C(C)(C)O)C12 (stereo unspecified) | 1.7 | -10.3 | 11.9% | 2.5% | 14.1% | 17.6%
Cc1cccn2nnnc12 | -7.75 | -12.2 | -9.1% | 9% | 1.65% | -10.8%
C=Cc1nnnn1C | 7.45 | 16.2 | -5.85% | 10.3% | 10.4% | 10.8%
CC(C)(C)c1ccc(-n2c3nc(=O)n(-c4ccccc4CO)c(=O)c-3cc3ccccc32)cc1 | -9.75 | -12.8 | -9.5% | -11.6% | -0.95% | 4.95%
NC(=O)CC(Nc1ncc2c(n1)-c1ccccc1OC2)C(=O)O (stereo unspecified) | 37.6 | -16.4 | -10.5% | 9.95% | -45.8% | -53.8%
COc1ccc(N2C(=O)C3c4[nH]c5ccccc5c4C4CCC(C(C)(C)C)CC4C3C2=O)c(C)c1 (stereo unspecified) | 11.9 | 1.95 | 14.7% | 17.1% | -2.45% | 17.1%
CSCc1cc(C)ccc1NC(C)=O | 0.5 | -7.85 | -0.75% | -16.5% | -13.2% | 10.8%
Cc1ccc(C)c(NC(=O)CCC(=O)C(C#N)c2nc3ccccc3s2)c1 (stereo unspecified) | 25.9 | -3.3 | -5.15% | 17.6% | 3.7% | -5.7%
